In all, about 69,000 compounds went through this assay and about 8,600 (12%) showed an effect of 50% or more. The entries come from a sample that favours strong results as a whole.

In this assay the test system is Plasmodium berghei. The experiment in a line: Screen against P. berghei liver stage (PbLuc), transformed with Luciferase, at 10uM. Type of assay: functional, HepG2. Conditions: tested at 10 uM.
In the case of `CC(C)CCN(C(=O)CCn1cc(S(N)(=O)=O)cn1)C1CC1`, the INHIBITION worked out at 11.4%. Next, `CC(=O)Nc1ccc(Cl)c(C(=O)N(C)C(C)c2ccon2)c1` (stereo unspecified): 18.3%; `CN(C)C(=O)C1CN(c2ncccn2)CCN1C` (stereo unspecified): 25.8%. Regarding `CN(Cc1ccc([S+](C)[O-])cc1)c1ccc(C(F)(F)F)cn1` (stereo unspecified), the INHIBITION is 52.2%. Next, `COc1cc(C(=O)NCc2ccc3c(c2)CCCN3C)cc(OC)c1Br`: 34.7%. For the compound `CNC(=O)CCS(=O)(=O)Cc1cc(Cl)c2c(c1)OCCCO2`, the INHIBITION was -11.4%. The result for `COCCNC(=O)[C@@]12CCO[C@@H]1CCN(Cc1ccc(OC)cc1)C2` reads 39.2%. The result for `O=C(NS(=O)(=O)c1cccnc1)C1CC(c2ccccc2)=NO1` (stereo unspecified) reads 28.7%; that for `Cc1cc(C2CCC2)nc(NCC(C)(C)CO)n1`, -7.53%; that for `CCc1ccc2c(c1)C(CCNC(=O)Cc1ccc(F)cc1)C(=O)N2` (stereo unspecified), 53.6%. For `CCN(CC)C(=O)CN1CCc2c(nc(C3CCNCC3)nc2NC)C1`, the INHIBITION is -3.94%. As to `O=C(CCN1CCCO1)N1CC[C@@H](CNC(=O)N2CCCC2)[C@H](O)C1`, the INHIBITION is 43.7%.

For the compound `O=C(c1ccoc1)N1CC[C@@H]2O[C@@H](COCCN3CCCC3)CC[C@@H]21`, the INHIBITION came out at 31.1%. The result for `Cn1cc(N2C(=O)CC[C@@H]3[C@H]2CCN3CCc2ccccc2)cn1` reads 17.4%; that for `CCOc1ccc(NC(C)=O)cc1S(=O)(=O)Nc1cc(C)on1`, 54.2%.

On to `Cc1ccc(C2CSCCN2C(=O)c2ccoc2C)o1` (stereo unspecified), for which the INHIBITION is 13.3%. Consider `Cn1c(Cn2ccnc2)nnc1C1CCN(C(=O)c2ccncc2)CC1`, for which the INHIBITION turned out to be -22.1%. In the case of `CC(C)(C)C(CCO)NC(=O)Nc1ccncc1` (stereo unspecified), the INHIBITION came to 60.2%.

Turning to `Cc1ccc(C(=O)NC2CCN(Cc3noc(C(C)(C)C)n3)CC2)s1`, the INHIBITION was -42.8%.

On to `O=C(N[C@@H]1CN(c2ncccn2)C[C@@H]2CCCO[C@@H]21)c1cnccn1`, for which the INHIBITION is listed as 20.2%. Next, `Cc1nc[nH]c1CN1CCn2nc(CN3Cc4ccccc4C3)cc2C1`: 22.8%. The result for `Cc1noc(C)c1-c1n[nH]c2c1CN(S(=O)(=O)c1ccsc1)CC2` reads 39.4%. Next, `Cc1nc(S(=O)(=O)N2CCCCc3ccccc32)cn1C`: -49.3%. `CC(C)NC(=O)CNC(=O)N1CCc2c([nH]c3ccc(Cl)cc23)C1`: the INHIBITION is reported as -22.9%. The result for `OC1CCN(Cc2ccnc(-c3cccnc3)n2)CC1` reads 42.4%; that for `COC(=O)CCC(=O)NCc1cccnc1N1CCc2ccccc2C1`, -13.1%. `CN1CCN(Cc2nnc(C3CCN(CC4CC4)CC3)n2C)CC1`: the INHIBITION was -17%. Take `CN(CCOc1ccc(C#N)cc1)CC1CCS(=O)(=O)C1` (stereo unspecified): the INHIBITION was 22.6%. The result for `CC(C)NC(=O)[C@H]1C[C@H]2OCC[C@H]2N(Cc2ccc3ccccc3n2)C1` reads 61.4%; that for `COc1cc(N2CCC3(CC(=O)N(Cc4csc(C)n4)C3)C2)ncn1` (stereo unspecified), 58.4%. Next, `CCN1CC(COC(=O)c2cccc(Br)c2)CC1=O` (stereo unspecified): 16.8%. The result for `Cc1c(CC(=O)N2CCSCC2)nnn1-c1cccc(Cl)c1` reads 3.46%.

Regarding `Cn1ncc2c1C(COCC1CC1)CN(Cc1cccnc1)C2` (stereo unspecified), the INHIBITION worked out at 43.9%. As to `Cc1cccc(NC(=O)C(C)Nc2cccc(CN3CCOC3=O)c2)c1` (stereo unspecified), the INHIBITION is reported as -18.15%. With `COc1ccc(C)cc1CCNS(=O)(=O)c1ccc2c(c1)CCC(=O)N2`, the INHIBITION stood at 56.3%.

Take `c1coc(-c2noc(CN3CCCC3Cn3cncn3)n2)c1` (stereo unspecified): the INHIBITION came out at 31.8%. Take `COCC(=O)NC1CC2(CCN(CCF)CC2)Oc2ccccc21` (stereo unspecified): the INHIBITION is listed as -5.94%. As for `Cc1noc(C)c1S(=O)(=O)NCC(O)c1ccc2c(c1)CCO2` (stereo unspecified), the INHIBITION amounted to 42.3%. Regarding `Cc1ccnc(NCCNC(=O)c2ccccc2NCC(=O)O)c1`, the INHIBITION is reported as 11.6%. For `Cc1nc(C(C)n2cc3[nH]cccc-3c2=O)cs1` (stereo unspecified), the INHIBITION is reported as 33.7%. For the compound `CC(CN1CCOCC1)NCc1nncn1C1CCCCC1` (stereo unspecified), the INHIBITION is on record as 28.3%. Next, `CCCN1C[C@@H]2CC[C@H]1CN(c1nnc(C(C)C)s1)C2`: -11.9%; `CC(C)c1cc(NC(=O)CN2CCn3c(nnc3C3CC3)C2)on1`: 7.5%; `CCN1CC2(CCC1=O)CCN(c1ccc(C(C)=O)cn1)CC2`: 5.46%. Next, `COCCNc1cc(C2CCCNC2)ccn1` (stereo unspecified): -14.775%; `CN1CCc2c(c(COc3cncnc3)nn2CC2CC2)C1`: 24.6%. For the compound `Cc1ncc(CN(Cc2ccccn2)Cc2ccccc2Cl)n1C`, the INHIBITION is 69.4%. For the compound `Cc1ccc(OCCn2cnc3oc(C)c(C(=O)O)c3c2=O)cc1`, the INHIBITION worked out at -1.04%.

Turning to `O=C(C1CCOCC1)N1CCO[C@H]2[C@H](OCC3CC3)CC[C@@H]21`, the INHIBITION is given as -37.4%. Turning to `COc1cccc(CNCCc2cccc(C(N)=O)c2)c1`, the INHIBITION is -0.758%.

`Cc1ccc(CN2CCC[C@@H]3CN(C(=O)c4ccco4)C[C@@H]32)s1`: the INHIBITION is on record as -2.25%. The result for `Cc1nc(C)c(C(=O)NCc2nc3cccc(C)c3n2C)o1` reads 88.8%; that for `CN(CC(=O)NCC1CCCCC1)S(=O)(=O)c1cccnc1`, -7.93%. Take `CCS(=O)(=O)N1CC[C@@H]2[C@H](CC1)N(Cc1cccnc1)CCS2(=O)=O`: the INHIBITION is 5.56%.

For `Cc1ccc(C(=O)N(C)Cc2cscn2)c(=O)[nH]1`, the INHIBITION is reported as 15%.

With `CNCC(=O)N1CCCC1c1cncc(Oc2ccc(F)cc2)n1` (stereo unspecified), the INHIBITION is given as 38.2%. In the case of `CC(C)(C)C(O)CN1CCN(C(=O)c2cccc3[nH]ncc23)CC1` (stereo unspecified), the INHIBITION is given as 69.8%. Turning to `Nc1nccc(N2CCNC(C(=O)NCc3ccccn3)C2)n1` (stereo unspecified), the INHIBITION came to 52.6%. Consider `Cc1c(CN2CC[C@@H](N3CCC(O)CC3)[C@H](O)C2)[nH]c2ccc(Cl)cc12`, for which the INHIBITION came out at 36.2%. On to `c1cn(CCNc2nc(NC3CC3)nc3c2CCNCC3)nn1`, for which the INHIBITION came out at 53.6%.

Consider `CC(=O)N1CCOC(c2nc(N(C)C)ncc2-c2cccc(F)c2)C1` (stereo unspecified), for which the INHIBITION was 9.93%. With `O=C([C@H]1C[C@H]2OCC[C@H]2N(C(=O)c2ccncc2)C1)N1CCCC1`, the INHIBITION stood at -23.8%. The result for `CN1CCN(C2CCN(CCOc3cccc(F)c3)CC2)C1=O` reads 5.9%; that for `CCc1cc(O)nc(C2CCCN(Cc3ccncc3)C2)n1` (stereo unspecified), 47.1%. The result for `COCC1COCCC12CCN(S(=O)(=O)c1ccccc1)CC2` (stereo unspecified) reads -27.1%. In the case of `Cc1ccc(=O)n(CC2(O)CCN(Cc3cnc(C)nc3)CC2)n1`, the INHIBITION is listed as 15.9%. Next, `CC(C)Cc1cc(C(=O)N2CCC(Cc3cnn(C)c3)C2)cc(O)n1` (stereo unspecified): 26.6%; `CSCCC(Nc1nc(C)cc(C)n1)C(=O)NCC1CCOCC1` (stereo unspecified): 25.2%; `CN1CCC(NC(=O)CC2CN(Cc3ccccc3)CCO2)CC1` (stereo unspecified): 9.41%. Next, `Cn1cnnc1CN1CCC2(CCCN(C3CCCC3)C2=O)C1` (stereo unspecified): -15.6%. With `Cc1ccc(CC(=O)N2CC[C@@H]3CN(CCN(C)C)CCO[C@@H]3C2)cc1`, the INHIBITION was 47.8%. For `Cc1occc1C(=O)N1C[C@@H]2CCCO[C@@H]2[C@H](N(C)Cc2ccco2)C1`, the INHIBITION is 43.9%.

As for `CO[C@@H]1CC[C@H]2[C@H]1OCCN2CCOCc1ccccc1`, the INHIBITION is 4.98%. Next, `CC(C)CNS(=O)(=O)c1ccc(C(=O)N(C)CCc2cn[nH]c2)cc1`: -12.4%; `CN(Cc1cccc(C#N)c1)c1ncc(C(N)=O)cc1Cl`: 66.3%.

Regarding `CC(C)(C)OCC1CN(Cc2cccs2)S(=O)(=O)c2cnccc2O1` (stereo unspecified), the INHIBITION is listed as 10.9%. As for `CCC(CN1CCOCC1)NC(=O)Cc1c(C)[nH]c2cc(C)cc(C)c12` (stereo unspecified), the INHIBITION is 6.32%.

Turning to `CCn1cc(CN2CCCN(C(=O)CCc3cnn(C)c3)CC2)cn1`, the INHIBITION is reported as 15.5%.

`CC1CCN(S(=O)(=O)N2CCC(Oc3cnccn3)CC2)CC1`: the INHIBITION is reported as 19.6%.

In the case of `Fc1ccccc1CC1CCN(Cc2nccs2)CC1`, the INHIBITION was -131%. Next, `OC1(CNc2ccc(Br)cn2)CCC1`: -28.6%; `CCn1c(N)nc2cc(C(=O)NCc3cccc(C)c3C)cnc21`: -25.7%. The result for `CN(C)c1cc(C(F)(F)F)nc(N2CCCC2c2ccccn2)n1` (stereo unspecified) reads -84.3%. In the case of `Cc1ccc(CCCC(=O)N2CCC(CS(N)(=O)=O)CC2)s1`, the INHIBITION was determined as -0.554%. Next, `O=C1CC2(CCN(Cc3ccncc3)C2)CN1c1cccc(F)c1` (stereo unspecified): -11.6%. The result for `O=S(=O)(NCCCn1cncn1)c1ccc2c(c1)OCCCO2` reads 49%; that for `Cc1cc(CN2C[C@@H]3COC[C@]3(CNC(=O)c3ccsc3)C2)no1`, -2.25%. Next, `CC(C(=O)O)n1nc(C(F)(F)F)c(Cl)c1C1CC1` (stereo unspecified): 7.3%; `Cc1cnn(CC2CCCN2Cc2ncc(-c3ccc(F)cc3)o2)c1` (stereo unspecified): 2.3%. Turning to `CC1(C)CC(C(=O)N2CCC3(CCC(=O)N(C4CC4)C3)CC2)CCO1` (stereo unspecified), the INHIBITION was determined as 53.3%. `CC(C)=CCCC(C)CN1CCC(n2cc(C(=O)NCCO)nn2)CC1` (stereo unspecified): the INHIBITION is 60.9%.

On to `Cc1ccc(C2(O)CCN(C(=O)c3sccc3S(N)(=O)=O)CC2)nc1`, for which the INHIBITION is reported as -11.3%. As for `Cc1cc(CNCC2CNc3ccnn3C2)no1` (stereo unspecified), the INHIBITION is 31%.

Turning to `CC(C)NC(=O)CCN1CCC(C(=O)c2cc(F)ccc2F)CC1`, the INHIBITION is 69.3%. Take `CC1CN(C(=O)c2ccn(C)c(=O)c2)c2ccccc2NC1=O` (stereo unspecified): the INHIBITION is -24%. Next, `O=C(c1ccc(COc2ccccc2Cl)o1)N1N=CCC1(O)C(F)(F)F` (stereo unspecified): 4.66%.

As for `CCc1nccn1C1CCCN(C(=O)c2cncnc2C)C1` (stereo unspecified), the INHIBITION was 21.6%. `O=C1CN(Cc2nnc(-c3ccc(Br)cc3)o2)CCN1`: the INHIBITION is given as 10.8%.

With `O=C(C1CC1)N1CC[C@H]2C(=O)N(c3ccsc3)CCO[C@H]2C1`, the INHIBITION is given as 33%.

Regarding `COc1ccc(F)c(CN2CCC(c3cc(O)nc(C)n3)C2)c1` (stereo unspecified), the INHIBITION is reported as 50.6%. Next, `CN(C)C(=O)c1cnc2n1CCN(Cc1cccc(C#N)c1)C2`: 33.4%; `COC1CCN(C(=O)COC(C)=O)CC(=O)N(C)c2ccccc21` (stereo unspecified): 32.1%; `CN1CCN(c2ncccc2CNc2ncccc2C#N)CC1`: -29.4%. Turning to `CN(C)C(=O)N1Cc2nnn(CC3CC3)c2C(COCC2CC2)C1` (stereo unspecified), the INHIBITION stood at -0.284%. As to `Cc1cccc(S(=O)(=O)N2CCCc3c(c(=O)n(C)n3C)C2)c1`, the INHIBITION amounted to 70.4%.

For the compound `Cc1ccc(C2CSCCN2C(=O)c2cccnc2)cc1` (stereo unspecified), the INHIBITION is -39.8%.

`COCCN(C)C(=O)c1ccccc1-n1cccn1`: the INHIBITION worked out at 63.8%. Turning to `CCN(CC)C(CNC(=O)c1cccnc1-n1cncn1)c1ccsc1` (stereo unspecified), the INHIBITION was determined as 21.1%. Next, `CN(Cc1ccccc1NCc1cccnc1)C(=O)c1cccs1`: 49.3%. The result for `CC(C)NC(=O)[C@H]1C[C@@H]2[C@@H](C1)OCCN2Cc1nccs1` reads 16.9%; that for `Cc1nn(C)c2nc(N3CCCCC3c3nccs3)sc12` (stereo unspecified), 28.7%; that for `CN(C)C(=O)c1cn[nH]c1C1CCCN1Cc1cncn1C` (stereo unspecified), -11.3%. Consider `c1nc2c(c(NC3COC4(CCCC4)C3)n1)CCNCC2` (stereo unspecified), for which the INHIBITION is listed as 37.7%. As to `NC(=O)c1ccc(-n2ccnc2-c2cccc(O)c2)cc1N1CCCC1`, the INHIBITION amounted to 63.5%. The result for `CC(C)c1noc(CN2CCC(c3nc4cc(Cl)ccc4o3)CC2)n1` reads 67.9%; that for `COc1ccc(C(=O)C2CCCN(c3cc(OC)ncn3)C2)c(C)c1` (stereo unspecified), 91.8%.

The record behind these values is ChEMBL document CHEMBL4513216, “Probing the Open Global Health Chemical Diversity Library for Multistage-Active Starting Points for Next-Generation Antimalarials” (ACS Infect Dis, 2020).
